Test results: ChEMBL document CHEMBL3988442, “University of Dundee, Small-Polar-MMV Screening Library” (2021)
Among all 69,000 compounds or so, about 1,000 (1.4%) showed an effect of 50% or more. For the sample, strong results were picked, then their nearest neighbours and some compounds at random.

System: Leishmania donovani
Experiment: Leishmania intramacrophage assay
Type: functional, organism-based
Set-up: scale not given: in the data most compounds retested in dose-response had high values

CN(CCO)C[C@@H]1CN(Cc2ccccc2-c2ccccc2)C[C@@H]1CO
Percent Effect (30.3 µM, […]): 83.9%

CN(CCO)C[C@@H]1CN(C(=O)Cc2ccc3ccccc3c2)C[C@@H]1CO
Percent Effect (30.3 µM, […]): -1.562%

CN(C)C[C@@H]1CN(C2CCN(c3ccccc3Cl)CC2)C[C@@H]1CO
Percent Effect (30.3 µM, […]): 52.98%

CN(CCO)C[C@@H]1CN(C(=O)c2c(F)cccc2Cl)C[C@@H]1CO
Percent Effect (30 µM, 30.03 µM): 27.13%

CN(CCO)C[C@@H]1CN(C2CCN(c3ccccc3Cl)CC2)C[C@@H]1CO
Percent Effect (30.3 µM, […]): 89.6%

O=C(NCCSCc1ccco1)c1ccc(N2CCOCC2)cc1
Percent Effect (30.3 µM, […]): -4.352%

CCc1nnc2n1CCN(C(=O)c1nc(-c3ccco3)sc1C)C2
Percent Effect (30 µM): 1.353%

O=C(O)C(F)(F)F.O=C(c1ccoc1)N1C[C@@H]2OCCN(c3ncccn3)[C@@H]2C1
Percent Effect (30.3 µM, […]): 10.14%

CCc1nccn1-c1nccnc1C1CCCN(C(=O)COC)C1 (centres undefined)
Percent Effect (30.3 µM, […]): 11.67%

Cc1cc(=O)[nH]c(NCCNC(=O)C(c2ccc(F)cc2)N(C)C)n1 (centres undefined)
Percent Effect (30 µM, 30.03 µM): -13%

OCC1(NCc2cnc(-c3cccs3)s2)CCOCC1
Percent Effect (30.3 µM, […]): 16.11%

O=C(C1CC=CC1)N1CCC2(CCC(=O)N2Cc2cccc(F)c2)CC1
Percent Effect (30.3 µM, […]): 15.71%

CCOc1ccc(Cl)c(C(=O)NC(Cc2ccccc2)C(N)=O)n1 (centres undefined)
Percent Effect (30.3 µM, […]): 6.553%

CN(C)S(=O)(=O)CCCOc1cccc(-n2ccnc2)c1
Percent Effect (30.3 µM, […]): -0.5544%

Cc1ccc(N2CCC(N3C[C@@H](CN(C)C)[C@@H](CO)C3)CC2)cc1
Percent Effect (30.3 µM, […]): 38.77%

CNC(=O)CN(C)C1CCN(c2ccc(Cl)cc2)CC1
Percent Effect (30.3 µM, […]): 24.19%

CN(C)C[C@@H]1CN(C2CCN(c3ccc(Cl)cc3)CC2)C[C@@H]1CO
Percent Effect (30.3 µM, […]): 93.76%

OC(COCc1cccs1)Cn1cc(Cl)cn1 (centres undefined)
Percent Effect (30.3 µM, […]): 11.71%

O=C(c1csc2nc(-c3ccc(Cl)cc3)cn12)N1CCCC(CO)C1 (centres undefined)
Percent Effect (30.3 µM, […]): -3.231%

CC(C)N1CCN(C(=O)c2csc3nc(-c4ccc(Cl)cc4)cn23)CC1
Percent Effect (30.3 µM, […]): 11.51%

CCC1CN(C(=O)c2csc3nc(-c4ccc(Cl)cc4)cn23)CCN1 (centres undefined)
Percent Effect (30.3 µM, […]): 94.25%

CN(CC1CCOCC1)C(=O)NCCCN1CCCCC1
Percent Effect (30.3 µM, […]): 19.46%

O=C(c1ccncc1)N1CCC(c2nc(O)cc(-c3cccnc3)n2)C1 (centres undefined)
Percent Effect (30 µM, 30.03 µM): -2.25%

CN(C)CC1(O)CCN(C(=O)Cc2ccc(Cl)c(Cl)c2)C1 (centres undefined)
Percent Effect (30.3 µM, […]): 1.329%

Cc1cc2occ(CC(=O)N3CCC4(CCCN(C)C4=O)C3)c2cc1Cl (centres undefined)
Percent Effect (30.3 µM, […]): 10.63%

Cc1cc2occ(CC(=O)N3CCC(O)(CN(C)C)C3)c2cc1Cl (centres undefined)
Percent Effect (30.3 µM, […]): 50.58%

O=C(O)[C@@H]1CCN(C(=O)Cc2ccccn2)[C@@H]1c1ccc(F)cc1
Percent Effect (30.3 µM, […]): 8.228%

CCO[C@H]1C[C@@H](O)C12CCN(C(=O)CC(F)(F)F)CC2
Percent Effect (30.3 µM, […]): -0.6132%

CN(C)CCNC(=O)c1sc2ccccc2c1C1CCC(CN)CC1.Cl (centres undefined)
Percent Effect (30.3 µM, […]): 63.37%

Cl.NCC1CCC(c2c(C(=O)NCCO)sc3ccccc23)CC1 (centres undefined)
Percent Effect (30.3 µM, […]): 15.08%

COCCNC(=O)c1sc2ccccc2c1C1CCC(CN)CC1.Cl (centres undefined)
Percent Effect (30.3 µM, […]): 18.8%

COCc1cccc(NS(=O)(=O)c2cc(C(=O)O)cs2)c1
Percent Effect (30 µM, 30.03 µM): 36.6%

CCNc1ncc2c(n1)CN(c1ccc(OC(F)(F)F)cc1)C2=O
Percent Effect (30.3 µM, […]): 23.96%

CN1CCC(O)(CNCc2ccc(F)c(C(F)(F)F)c2)CC1
Percent Effect (30.3 µM, […]): 85.74%

OC1(CNCc2ccc(F)c(C(F)(F)F)c2)CCSCC1
Percent Effect (30.3 µM, […]): 40.38%

OC1(CNCc2ccc(F)c(C(F)(F)F)c2)CCOC1 (centres undefined)
Percent Effect (30.3 µM, […]): 25.18%

CC(C)N1CCN(c2ccc3ccc(C(=O)NC4CCCC4)cn23)CC1.O=C(O)C(F)(F)F
Percent Effect (30.3 µM, […]): 37.85%

N#Cc1cc(F)c(NCCCOCC2CCOC2)c(F)c1 (centres undefined)
Percent Effect (30.3 µM, […]): 29.08%

CCc1c(C)nc(C)nc1N1C[C@@H](CN(C)CCN(C)C)[C@@H](CO)C1
Percent Effect (30.3 µM, […]): 30.66%

CCc1c(C)nc(C)nc1N1C[C@@H](CN(C)C)[C@@H](CO)C1
Percent Effect (30.3 µM, […]): 54.47%

CCc1c(C)nc(C)nc1N1C[C@@H](CN(CC)CCO)[C@@H](CO)C1
Percent Effect (30.3 µM, […]): -0.6836%

Cn1ccnc1CN1C[C@@H](CN2CCCC2)[C@@H](CO)C1
Percent Effect (30.3 µM, […]): 30.27%

CCN1CC[C@]2(CN(Cc3nccs3)C[C@H]2c2ccccc2)C1=O.O=C(O)C(F)(F)F
Percent Effect (30.3 µM, […]): 23.61%

COc1ccc(-c2n[nH]c(C)c2CC(=O)NCCN2CCOCC2)cc1
Percent Effect (30.3 µM, […]): -10.63%

Cc1cc(CS(=O)(=O)C(C)C(=O)N(C)c2ccccc2)on1 (centres undefined)
Percent Effect (30.3 µM, […]): 59.375%

Cc1noc(C)c1CS(=O)(=O)C(C)C(=O)N(C)c1ccccc1 (centres undefined)
Percent Effect (30.3 µM, […]): 39.61%

Cc1noc(CS(=O)(=O)C(C)C(=O)N(C)c2ccccc2)n1 (centres undefined)
Percent Effect (30.3 µM, […]): 12.83%

Cc1cc(C)n(CC2CN(Cc3cc(C)on3)CCO2)n1 (centres undefined)
Percent Effect (30 µM): 28.82%

O=C(CN1CCOCS1(=O)=O)NCc1ccccc1
Percent Effect (30.3 µM, […]): -15.82%
